Sm TGR block = S. mansoni TGR enzyme inhibition; Q962Y6; purified TGR, DTNB reduction, TNB absorbance 405 nm; Potency, µM (highest dose often 114 µM), for the others: at the top dose activity change, negative = inhibition, usual class: inhibitors; 3% of 360,000 active; note: nearly all actives have a fitted effect of over 60% in size
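Kinetic colorimetric format: TGR-catalysed, NADPH-driven DTNB reduction monitored via TNB absorbance. Enzyme dispensed at 20 nM; compound exposure 15 min at room temperature before reaction start.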
RE007 growth inh = less growth of the S. pombe RE007 Vpr strain. S. pombe RE007 Vpr strain, BacTiter-Glo ATP luminescence, 24 h. Potency, µM (highest dose often 92.2 µM), without a hit: at the highest dose activity change, negative = less growth, actives largely listed as inhibitors. 0.21% of 360,000 active. AID 651644; active = well fitted falling curve with a large enough effect; inconclusive = small, poorly fitted or top-dose-only effect; inactive = no such curve, though single readings can be large or run the other way; note: nearly all actives have a fitted effect of over 50% in size
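Fission yeast strain RE007, carrying one chromosomally integrated HIV-1 vpr copy, was seeded at OD 0.01 in PMG+AL medium with 23 nL pinned compound. After 24 h at 30 °C and 99% humidity, viability was read by BacTiter-Glo luminescence.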
LmPK inh = inhibitors of Leishmania mexicana pyruvate kinase; Q27686; AID 1721; 0.37% of 290,000 active; purified LmPK, Kinase-Glo ATP luminescence, 1 h; Potency, µM (titrated, usually from 57.5 µM), inactives show top-dose activity change, negative = inhibition, hits mostly inhibitors
Target sequence (Q27686 whole entry, looked up): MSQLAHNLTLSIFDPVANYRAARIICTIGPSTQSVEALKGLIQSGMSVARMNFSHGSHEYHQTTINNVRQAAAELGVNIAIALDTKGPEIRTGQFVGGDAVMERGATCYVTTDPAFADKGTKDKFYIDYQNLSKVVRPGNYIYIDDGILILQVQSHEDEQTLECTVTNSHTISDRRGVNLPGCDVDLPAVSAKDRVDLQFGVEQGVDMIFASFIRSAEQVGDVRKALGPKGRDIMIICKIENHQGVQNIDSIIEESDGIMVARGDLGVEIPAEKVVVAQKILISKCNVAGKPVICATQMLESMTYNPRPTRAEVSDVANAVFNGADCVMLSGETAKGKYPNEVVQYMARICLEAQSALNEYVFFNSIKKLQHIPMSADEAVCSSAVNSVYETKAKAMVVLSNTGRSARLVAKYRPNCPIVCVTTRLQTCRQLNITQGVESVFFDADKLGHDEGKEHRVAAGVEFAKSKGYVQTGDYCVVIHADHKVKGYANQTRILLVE
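Purified LmPK (0.1 nM) with 0.5 mM PEP and 0.1 mM ADP in imidazole buffer pH 7.2 with MgCl2/KCl, 1 h at room temperature. ATP formed was read by luciferase luminescence and normalized to no-enzyme and uninhibited controls.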
AMA1 RON2 block = AMA1-RON2 (P. falciparum) interaction inhibition; 0.2% of 360,000 active; AlphaScreen AMA1-biotinylated RON2 peptide binding; Potency, µM (titrated, usually from 58.2 µM), inactives show at the highest dose activity change, negative = inhibition, usual class: inhibitors; AID 720542;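 note: 0% = vehicle wells and -100% = peptide control; nearly all actives have a fitted effect of over 45% in size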
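AMA1 (3D7) with his tag at 25 nM final met compounds first, then biotinylated RON2 peptide at 25 nM; detection used donor plus acceptor beads, 10 µg/mL apiece, read by AlphaScreen after 30 min at room temperature.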
TbPYK inhibitor = blocks Trypanosoma brucei pyruvate kinase | Q57TT1 | TbPYK enzyme, Kinase-Glo Plus ATP luminescence, 45 min | Potency, µM (titrated, usually from 76.8 µM), for inactives: at the highest dose activity, negative = inhibition, most hits filed as inhibitors | 0.12% of 410,000 active | AID 624173; note: nearly all actives have a fitted effect of over 50% in size
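Quantitative HTS: titrated library compounds versus trypanosomal pyruvate kinase in TEA buffer (pH 7.2) containing KCl, MgCl2, BSA and Tween-20. Reactions were initiated with ADP, 130 uM final. Kinase-Glo Plus luminescence was read after 45 min at RT.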
Starred values were filed as active, the others as inactive; [ ] = dose if it differs, or a comment. The list is not random: actives were taken first. Their share in the collection is about 3.2%. Unless noted, calls come from the whole dose curve; as a rule, active = well fitted curve in the direction sought with a large enough effect; inconclusive = small, poorly fitted or top-dose-only effect, or another doubt; inactive = no such curve, though single readings can be large; an effect the other way counts as inactive or inconclusive. Unless noted, % is set by controls: 0 for no effect and ±100 for the full control effect; potency is the fitted concentration of half-maximal effect.

Screening CCOC(=O)c1ccccc1NC(=O)N1CCN(Cc2cc(=O)n3nc(-c4ccccc4)sc3n2)CC1 returned Sm TGR block 21.0% and TbPYK inhibitor -3.2%.
Screening CCN(CC)c1ccc(C(=C2C=CC(=[N+](CC)CC)C=C2)c2ccccc2)cc1 returned RE007 growth inh 4.47µM*, AMA1 RON2 block 11.2µM* and TbPYK inhibitor inconclusive.
`COc1ccccc1Nc1cc(C)nc2c(C)ccc([N+](=O)[O-])c12` gave Sm TGR block -9.3%, RE007 growth inh -23.7%, LmPK inh 3.3%, AMA1 RON2 block 3.16µM* and TbPYK inhibitor 5.0%.
Screening COc1ccc(CCC(=O)NCc2nc3cccnc3n2Cc2ccc(C)cc2)cc1 returned Sm TGR block -0.6% and TbPYK inhibitor -7.1%.
Screening Cc1ccc(/C=C/C(=O)OCC(=O)NCc2ccccc2)o1 returned Sm TGR block inconclusive, RE007 growth inh 10.8%, AMA1 RON2 block 5.4% and TbPYK inhibitor -10.4%.
Cc1ccc(OCC(=O)Nc2ccc3nn(-c4ccc(Cl)cc4)nc3c2)cc1 was read as Sm TGR block -1.8% and TbPYK inhibitor -8.3%.
`O=C1/C(=C/c2ccco2)SC(=S)N1c1cccnc1` gave Sm TGR block 14.1µM*, RE007 growth inh inconclusive, LmPK inh 5.0%, AMA1 RON2 block inconclusive and TbPYK inhibitor inconclusive.
`CCOc1ccccc1-n1nnc(-c2nsc(NC(=O)c3ccc(C)cc3)n2)c1C` gave Sm TGR block 10.5% and TbPYK inhibitor 2.5%.
Screening Cc1cccc(-c2nc(=S)c3c(n2Cc2ccco2)CCCC3)c1 returned Sm TGR block 20µM*, RE007 growth inh 11.1%, LmPK inh -4.4%, AMA1 RON2 block 53.2% and TbPYK inhibitor -18.0%.
COC(=O)C1=C(C(=O)OC)[C@@H]2N(Cc3ccccc3)c3ccccc3[C@@]23C[C@@H](C(=O)OC)N(S(=O)(=O)c2ccc(C#N)cc2)C3=N1 was read as LmPK inh 3.6%[11.5 µM].
`COc1cc2cc(CN(Cc3nnnn3C3CCCC3)C3CCCC3)c(=O)[nH]c2cc1OC` gave Sm TGR block -13.9% and LmPK inh 6.3%.
`CCC(=O)Oc1ccc2c(c1)O/C(=C\c1ccco1)C2=O` gave Sm TGR block 11.2µM*, RE007 growth inh inconclusive, LmPK inh -3.9%, AMA1 RON2 block -22.4% and TbPYK inhibitor -2.8%.
`CCOc1ccc(N2C(=O)CC(N3CCN(C(=O)c4ccco4)CC3)C2=O)cc1` (stereo not drawn) gave Sm TGR block 44.7µM*, RE007 growth inh -4.2%, LmPK inh 1.3%, AMA1 RON2 block 5.4% and TbPYK inhibitor 2.0%.
For S=C(NCc1cccs1)Nc1ccccc1Cl the results were Sm TGR block 11.2µM*, RE007 growth inh -8.6%, LmPK inh -1.7%, AMA1 RON2 block 6.7% and TbPYK inhibitor -2.0%.
Cc1ccc(OCCNC(=O)/C=C/c2ccco2)cc1C was read as Sm TGR block 1.12µM*, RE007 growth inh -12.4%, LmPK inh -0.2%, AMA1 RON2 block 7.7% and TbPYK inhibitor -24.1%.
Screening CCC1S/C(=N/N=C/c2ccco2)N(Cc2ccccc2)C1=O (stereo not drawn) returned Sm TGR block 20µM*, RE007 growth inh 4.1%, LmPK inh -1.1%, AMA1 RON2 block inconclusive and TbPYK inhibitor 1.8%.
For Cc1ccc2c(c1)c1c3n2CCN(C(=O)c2ccc(C(F)(F)F)cc2)C3CCC1 (stereo not drawn) the results were Sm TGR block -3.1% and TbPYK inhibitor -3.8%.
Screening Cc1ccc(N/N=C/c2ccncc2)cc1 returned Sm TGR block 50.1µM*, RE007 growth inh 7.2%, LmPK inh -0.9%, AMA1 RON2 block 12.8% and TbPYK inhibitor 3.2%.
COc1cc(NC(=O)CSc2ccc(-c3ccco3)nn2)cc(OC)c1 was read as Sm TGR block 31.6µM*, RE007 growth inh -7.1%, LmPK inh -3.2%, AMA1 RON2 block 0.3% and TbPYK inhibitor inconclusive.
`CCc1nc2ccc(C(=O)NC3CCN(Cc4ccccc4)CC3)cn2c1N(C)Cc1ccc(N(C)C)cc1` gave RE007 growth inh inconclusive, AMA1 RON2 block 22.4µM* and TbPYK inhibitor 3.1%.
`CCOC(=O)C1CCN(c2c(C(=O)c3ccc(C)cc3)cnc3ccc(F)cc23)CC1` gave Sm TGR block 12.2% and TbPYK inhibitor -7.5%.
Nc1ccccc1C#CC(=O)c1ccccc1 was read as Sm TGR block 0.501µM*, LmPK inh -7.0%, AMA1 RON2 block 0.0% and TbPYK inhibitor -2.9%.
Screening Cc1ccc(N2C(=O)C3C4C=CC(CNC(=S)Nc5ccc(F)cc5)(O4)C3C2=O)cc1 (stereo not drawn) returned Sm TGR block 3.16µM*, RE007 growth inh 10µM*, LmPK inh -1.9%, AMA1 RON2 block 10.5% and TbPYK inhibitor -12.7%.
`C=CCN1C(=O)C(Cc2ccc(OC)cc2)S/C1=N/N=C/c1ccco1` (stereo not drawn) gave Sm TGR block 39.8µM*, RE007 growth inh -3.5%, LmPK inh 4.1%, AMA1 RON2 block -7.8% and TbPYK inhibitor -5.8%.
`CC(C)C(Cl)=NOC(=O)Nc1ccc(F)cc1` gave RE007 growth inh 10µM*, AMA1 RON2 block 4.8% and TbPYK inhibitor -9.1%.
For CCc1nn2c(-c3ccco3)ccnc2c1-c1ccc(F)cc1 the results were Sm TGR block -1.9% and TbPYK inhibitor -6.7%.
`OC[C@H]1O[C@@H](n2cnc3c2NC=NC[C@H]3O)C[C@@H]1O` gave TbPYK inhibitor -15.8%.
For Cc1ccc(NC(=O)Cn2cc(C(=O)c3cccs3)c3ccccc32)cc1C the results were Sm TGR block 4.5% and TbPYK inhibitor 5.4%.
`Cc1ccc(SC(=O)c2c(C)noc2-c2cc(C)on2)cc1` gave Sm TGR block 7.94µM*, RE007 growth inh -23.0%, LmPK inh 1.0%, AMA1 RON2 block 9.6% and TbPYK inhibitor 3.2%.
Screening COc1cccc(C2=NN(S(C)(=O)=O)C(c3cn(-c4ccccc4)nc3-c3cccs3)C2)c1 (stereo not drawn) returned Sm TGR block -10.8% and TbPYK inhibitor 1.4%.
